Legend:
[1] = target: Mast/stem cell growth factor receptor Kit (Homo sapiens) (UniProt P10721); settings: at 1 µM
[2] = system: Mast/stem cell growth factor receptor Kit (Homo sapiens), P10721 [D816V]; settings: at 0.1 µM
[3] = system: Mast/stem cell growth factor receptor Kit (Homo sapiens), P10721 [D816V]; settings: at 1 µM
[4] = system: Mast/stem cell growth factor receptor Kit (Homo sapiens), P10721 [T670I]; settings: at 0.1 µM
[5] = system: Mast/stem cell growth factor receptor Kit (Homo sapiens), P10721 [T670I]; settings: at 1 µM
[6] = system: Mast/stem cell growth factor receptor Kit (Homo sapiens), P10721 [V560G]; settings: at 0.1 µM
[7] = system: Mast/stem cell growth factor receptor Kit (Homo sapiens), P10721 [V560G]; settings: at 1 µM
[8] = target: Tyrosine-protein kinase Lck (Homo sapiens) (UniProt P06239); settings: at 0.1 µM
[9] = target: Tyrosine-protein kinase Lck (Homo sapiens) (UniProt P06239); settings: at 1 µM
[10] = target: Leukocyte tyrosine kinase receptor (Homo sapiens) (UniProt P29376); settings: at 0.1 µM
[11] = target: Leukocyte tyrosine kinase receptor (Homo sapiens) (UniProt P29376); settings: at 1 µM
[12] = target: Tyrosine-protein kinase Lyn (Homo sapiens) (UniProt P07948); settings: at 0.1 µM
[13] = target: Tyrosine-protein kinase Lyn (Homo sapiens) (UniProt P07948); settings: at 1 µM
[14] = target: Tyrosine-protein kinase Lyn (Homo sapiens) (UniProt P07948); settings: at 0.1 µM; remark: listed apart in the source
[15] = target: Tyrosine-protein kinase Lyn (Homo sapiens) (UniProt P07948); settings: at 1 µM; remark: listed apart in the source
[16] = target: T1, Tyrosine-protein kinase Mer (Homo sapiens) (UniProt Q12866); settings: at 0.1 µM
T1 sequence (whole entry): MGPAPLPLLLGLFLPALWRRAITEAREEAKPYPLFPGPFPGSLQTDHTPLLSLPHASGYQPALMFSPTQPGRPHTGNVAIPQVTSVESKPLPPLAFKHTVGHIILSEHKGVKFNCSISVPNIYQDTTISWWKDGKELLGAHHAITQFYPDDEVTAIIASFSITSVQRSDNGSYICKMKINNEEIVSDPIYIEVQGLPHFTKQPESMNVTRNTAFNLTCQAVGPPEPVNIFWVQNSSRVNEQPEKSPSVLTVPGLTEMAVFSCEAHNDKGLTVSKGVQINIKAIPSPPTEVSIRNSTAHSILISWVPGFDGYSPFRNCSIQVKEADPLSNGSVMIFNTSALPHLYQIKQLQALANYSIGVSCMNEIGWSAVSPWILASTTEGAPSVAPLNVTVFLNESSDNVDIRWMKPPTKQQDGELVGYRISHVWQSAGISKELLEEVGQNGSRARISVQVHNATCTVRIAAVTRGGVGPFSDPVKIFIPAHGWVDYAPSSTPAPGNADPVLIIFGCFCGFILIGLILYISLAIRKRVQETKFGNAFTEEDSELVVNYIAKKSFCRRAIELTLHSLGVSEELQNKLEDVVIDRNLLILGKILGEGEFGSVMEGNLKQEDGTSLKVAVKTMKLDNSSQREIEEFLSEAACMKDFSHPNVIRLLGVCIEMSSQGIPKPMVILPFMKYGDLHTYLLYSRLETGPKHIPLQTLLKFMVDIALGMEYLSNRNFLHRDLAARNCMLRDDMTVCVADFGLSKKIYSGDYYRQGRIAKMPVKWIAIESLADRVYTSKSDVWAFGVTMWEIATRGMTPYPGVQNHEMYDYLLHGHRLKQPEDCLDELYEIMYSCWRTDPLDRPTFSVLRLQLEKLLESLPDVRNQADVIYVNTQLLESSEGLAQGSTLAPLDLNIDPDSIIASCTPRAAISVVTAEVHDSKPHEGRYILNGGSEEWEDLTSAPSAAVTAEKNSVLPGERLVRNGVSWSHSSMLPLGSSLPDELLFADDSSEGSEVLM

[17] = target: T1, Tyrosine-protein kinase Mer (Homo sapiens); settings: at 1 µM
[18] = target: Hepatocyte growth factor receptor (Homo sapiens) (UniProt P08581); settings: at 0.1 µM
[19] = target: Hepatocyte growth factor receptor (Homo sapiens) (UniProt P08581); settings: at 1 µM
[20] = target: T2, Muscle, skeletal receptor tyrosine-protein kinase (Homo sapiens) (UniProt O15146); settings: at 0.1 µM;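 note: values are mean inhibition of MuSK from the GSK PKIS kinase screening panel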
T2 sequence (whole entry): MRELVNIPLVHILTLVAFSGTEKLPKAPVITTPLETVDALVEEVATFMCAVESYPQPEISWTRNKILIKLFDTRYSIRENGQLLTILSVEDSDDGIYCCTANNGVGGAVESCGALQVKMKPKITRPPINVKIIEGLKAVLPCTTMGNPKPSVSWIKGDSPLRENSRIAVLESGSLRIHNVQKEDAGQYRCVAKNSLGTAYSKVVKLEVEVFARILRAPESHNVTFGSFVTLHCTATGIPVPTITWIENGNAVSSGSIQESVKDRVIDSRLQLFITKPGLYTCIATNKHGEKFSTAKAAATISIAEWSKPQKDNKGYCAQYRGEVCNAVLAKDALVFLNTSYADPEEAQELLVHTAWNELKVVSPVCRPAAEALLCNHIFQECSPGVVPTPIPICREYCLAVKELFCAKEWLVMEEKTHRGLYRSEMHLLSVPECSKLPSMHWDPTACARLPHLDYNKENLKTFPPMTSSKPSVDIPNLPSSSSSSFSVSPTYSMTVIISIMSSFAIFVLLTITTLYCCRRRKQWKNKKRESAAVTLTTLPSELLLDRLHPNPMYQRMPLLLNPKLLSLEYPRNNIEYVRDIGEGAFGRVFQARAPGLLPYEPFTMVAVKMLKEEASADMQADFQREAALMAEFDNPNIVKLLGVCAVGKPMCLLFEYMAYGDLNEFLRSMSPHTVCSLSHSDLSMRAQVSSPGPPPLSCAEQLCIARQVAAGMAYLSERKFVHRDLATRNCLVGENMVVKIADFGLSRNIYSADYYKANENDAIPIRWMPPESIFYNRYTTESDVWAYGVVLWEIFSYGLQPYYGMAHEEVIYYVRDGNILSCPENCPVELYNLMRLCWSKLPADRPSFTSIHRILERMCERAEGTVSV

Tyrosine-protein kinase Lck (Homo sapiens), sequence (P06239 2-509 limits assumed): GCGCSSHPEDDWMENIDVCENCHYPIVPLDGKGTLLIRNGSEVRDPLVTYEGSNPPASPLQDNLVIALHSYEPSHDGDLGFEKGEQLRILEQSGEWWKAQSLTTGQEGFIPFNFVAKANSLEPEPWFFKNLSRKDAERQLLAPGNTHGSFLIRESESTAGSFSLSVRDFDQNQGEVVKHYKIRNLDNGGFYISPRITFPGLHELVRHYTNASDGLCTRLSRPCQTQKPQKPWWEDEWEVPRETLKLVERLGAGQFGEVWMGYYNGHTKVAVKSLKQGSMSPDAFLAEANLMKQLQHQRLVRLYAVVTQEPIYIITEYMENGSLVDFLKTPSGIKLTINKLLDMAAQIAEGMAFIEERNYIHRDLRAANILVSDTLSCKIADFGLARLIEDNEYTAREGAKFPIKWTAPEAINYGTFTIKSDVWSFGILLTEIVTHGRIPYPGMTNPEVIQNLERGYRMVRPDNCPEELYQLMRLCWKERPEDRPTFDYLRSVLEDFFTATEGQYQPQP
Mast/stem cell growth factor receptor Kit (Homo sapiens), sequence (P10721 whole entry): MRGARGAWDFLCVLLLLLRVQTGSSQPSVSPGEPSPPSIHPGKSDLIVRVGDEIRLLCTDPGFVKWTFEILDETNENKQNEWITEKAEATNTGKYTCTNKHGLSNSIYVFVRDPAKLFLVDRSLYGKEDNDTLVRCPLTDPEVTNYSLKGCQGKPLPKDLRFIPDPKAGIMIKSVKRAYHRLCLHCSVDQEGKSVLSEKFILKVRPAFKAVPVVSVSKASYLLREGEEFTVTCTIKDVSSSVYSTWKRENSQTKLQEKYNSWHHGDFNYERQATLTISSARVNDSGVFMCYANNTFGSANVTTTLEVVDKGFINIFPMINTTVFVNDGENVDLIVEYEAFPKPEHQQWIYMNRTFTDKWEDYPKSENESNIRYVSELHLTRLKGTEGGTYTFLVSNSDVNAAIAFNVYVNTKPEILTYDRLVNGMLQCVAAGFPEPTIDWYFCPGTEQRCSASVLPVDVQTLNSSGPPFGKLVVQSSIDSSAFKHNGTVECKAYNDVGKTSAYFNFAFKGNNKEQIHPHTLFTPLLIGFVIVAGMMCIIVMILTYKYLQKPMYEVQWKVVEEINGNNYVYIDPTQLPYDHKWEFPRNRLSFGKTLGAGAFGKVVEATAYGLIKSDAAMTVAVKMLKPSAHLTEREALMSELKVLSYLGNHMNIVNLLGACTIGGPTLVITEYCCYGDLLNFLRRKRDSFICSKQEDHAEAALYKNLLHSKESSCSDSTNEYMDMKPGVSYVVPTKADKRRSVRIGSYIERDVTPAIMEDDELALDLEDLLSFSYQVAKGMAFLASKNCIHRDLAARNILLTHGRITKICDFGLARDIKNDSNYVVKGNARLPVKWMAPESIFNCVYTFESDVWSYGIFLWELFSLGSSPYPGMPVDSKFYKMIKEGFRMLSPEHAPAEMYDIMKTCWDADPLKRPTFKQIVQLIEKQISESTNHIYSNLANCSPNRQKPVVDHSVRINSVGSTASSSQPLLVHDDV
Mast/stem cell growth factor receptor Kit (Homo sapiens), P10721 [V560G], sequence (P10721 whole entry V560G): as the sequence (P10721 whole entry) above, with V560G counted along it
Tyrosine-protein kinase Lyn (Homo sapiens), sequence (P07948 2-512 limits assumed): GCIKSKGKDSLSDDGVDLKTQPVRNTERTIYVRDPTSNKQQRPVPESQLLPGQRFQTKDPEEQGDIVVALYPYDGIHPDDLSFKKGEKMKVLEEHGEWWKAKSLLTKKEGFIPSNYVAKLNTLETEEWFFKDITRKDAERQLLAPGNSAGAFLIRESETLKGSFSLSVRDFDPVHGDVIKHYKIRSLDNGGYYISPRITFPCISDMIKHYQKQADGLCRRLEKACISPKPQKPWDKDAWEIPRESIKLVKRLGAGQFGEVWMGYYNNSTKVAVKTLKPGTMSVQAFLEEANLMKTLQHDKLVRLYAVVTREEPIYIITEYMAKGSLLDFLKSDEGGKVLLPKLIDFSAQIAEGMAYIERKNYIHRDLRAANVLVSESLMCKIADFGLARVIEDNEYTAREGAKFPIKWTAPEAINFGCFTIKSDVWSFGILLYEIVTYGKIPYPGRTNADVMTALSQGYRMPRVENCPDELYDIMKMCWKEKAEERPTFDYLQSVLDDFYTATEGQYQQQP
Hepatocyte growth factor receptor (Homo sapiens), sequence (P08581 whole entry): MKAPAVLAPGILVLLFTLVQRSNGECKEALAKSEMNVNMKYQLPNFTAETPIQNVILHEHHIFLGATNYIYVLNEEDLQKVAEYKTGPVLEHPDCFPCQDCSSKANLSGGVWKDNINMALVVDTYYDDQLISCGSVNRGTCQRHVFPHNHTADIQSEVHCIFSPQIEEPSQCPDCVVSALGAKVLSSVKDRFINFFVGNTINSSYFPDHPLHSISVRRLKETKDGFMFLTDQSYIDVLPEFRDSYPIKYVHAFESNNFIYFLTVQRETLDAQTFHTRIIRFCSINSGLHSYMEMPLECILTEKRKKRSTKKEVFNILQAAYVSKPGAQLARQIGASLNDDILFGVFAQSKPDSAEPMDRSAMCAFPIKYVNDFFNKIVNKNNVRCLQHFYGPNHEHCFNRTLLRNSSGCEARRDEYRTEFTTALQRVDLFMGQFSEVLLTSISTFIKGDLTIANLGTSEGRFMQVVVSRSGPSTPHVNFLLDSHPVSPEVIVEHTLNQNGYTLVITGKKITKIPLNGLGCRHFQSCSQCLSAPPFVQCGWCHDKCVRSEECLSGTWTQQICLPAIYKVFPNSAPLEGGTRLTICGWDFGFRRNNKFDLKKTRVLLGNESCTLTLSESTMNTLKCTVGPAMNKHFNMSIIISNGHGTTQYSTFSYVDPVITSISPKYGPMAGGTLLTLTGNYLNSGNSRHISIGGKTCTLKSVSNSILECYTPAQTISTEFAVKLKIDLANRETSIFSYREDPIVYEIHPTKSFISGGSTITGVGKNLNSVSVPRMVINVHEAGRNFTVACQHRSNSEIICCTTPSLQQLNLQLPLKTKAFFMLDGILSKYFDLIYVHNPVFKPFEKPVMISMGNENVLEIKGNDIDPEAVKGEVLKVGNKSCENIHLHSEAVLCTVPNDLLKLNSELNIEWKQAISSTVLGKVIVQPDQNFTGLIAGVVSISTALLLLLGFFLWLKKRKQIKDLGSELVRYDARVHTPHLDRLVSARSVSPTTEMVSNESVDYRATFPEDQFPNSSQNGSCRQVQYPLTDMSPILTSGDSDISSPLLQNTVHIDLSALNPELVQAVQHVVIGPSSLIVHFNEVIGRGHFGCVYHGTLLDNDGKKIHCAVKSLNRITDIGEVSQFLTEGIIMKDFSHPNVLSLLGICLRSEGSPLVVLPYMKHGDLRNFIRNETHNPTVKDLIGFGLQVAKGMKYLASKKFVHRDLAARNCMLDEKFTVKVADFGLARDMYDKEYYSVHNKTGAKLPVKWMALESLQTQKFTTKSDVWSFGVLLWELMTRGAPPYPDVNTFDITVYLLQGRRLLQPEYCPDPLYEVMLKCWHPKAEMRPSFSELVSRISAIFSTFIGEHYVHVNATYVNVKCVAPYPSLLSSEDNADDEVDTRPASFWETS
Mast/stem cell growth factor receptor Kit (Homo sapiens), P10721 [D816V], sequence (P10721 whole entry D816V): as the sequence (P10721 whole entry) above, with D816V counted along it
Mast/stem cell growth factor receptor Kit (Homo sapiens), P10721 [T670I], sequence (P10721 whole entry T670I): as the sequence (P10721 whole entry) above, with T670I counted along it
Leukocyte tyrosine kinase receptor (Homo sapiens), sequence (P29376 whole entry): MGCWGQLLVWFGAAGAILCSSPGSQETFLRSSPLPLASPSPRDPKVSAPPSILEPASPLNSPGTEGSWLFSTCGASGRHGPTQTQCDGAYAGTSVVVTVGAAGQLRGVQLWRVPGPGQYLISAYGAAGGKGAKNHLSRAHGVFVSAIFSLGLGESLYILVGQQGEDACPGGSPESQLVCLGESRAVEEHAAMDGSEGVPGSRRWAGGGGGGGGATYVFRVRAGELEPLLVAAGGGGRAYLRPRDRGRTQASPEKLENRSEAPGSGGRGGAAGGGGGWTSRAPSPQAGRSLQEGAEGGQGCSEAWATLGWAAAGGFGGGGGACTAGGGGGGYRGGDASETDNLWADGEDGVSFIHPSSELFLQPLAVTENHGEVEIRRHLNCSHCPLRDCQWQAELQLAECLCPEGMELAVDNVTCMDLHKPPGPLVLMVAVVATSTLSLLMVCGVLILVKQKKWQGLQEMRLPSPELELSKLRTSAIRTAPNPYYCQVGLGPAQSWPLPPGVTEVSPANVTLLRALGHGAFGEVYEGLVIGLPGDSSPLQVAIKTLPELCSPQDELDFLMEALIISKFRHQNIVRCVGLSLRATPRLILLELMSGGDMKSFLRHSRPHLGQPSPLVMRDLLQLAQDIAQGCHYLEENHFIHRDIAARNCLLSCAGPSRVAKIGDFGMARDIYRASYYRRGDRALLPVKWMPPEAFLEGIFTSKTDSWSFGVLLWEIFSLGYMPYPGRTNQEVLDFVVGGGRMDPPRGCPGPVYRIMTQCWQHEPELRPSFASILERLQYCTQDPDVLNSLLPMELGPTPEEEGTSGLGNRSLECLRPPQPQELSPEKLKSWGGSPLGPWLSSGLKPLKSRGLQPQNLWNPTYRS

Row | Structure (SMILES) | inhibition [1] | inhibition [2] | inhibition [3] | inhibition [4] | inhibition [5] | inhibition [6] | inhibition [7] | inhibition [8] | inhibition [9] | inhibition [10] | inhibition [11] | inhibition [12] | inhibition [13] | inhibition [14] | inhibition [15] | inhibition [16] | inhibition [17] | inhibition [18] | inhibition [19] | inhibition [20]
1 | Fc1ccc(-c2nc3n(c2-c2ccncc2)CCS3)cc1 | 2.15% | 4.1% | 1.39% | 2.38% | 2.22% | 0.09% | -0.72% | -2.03% | 1.29% | 1.98% | 2.85% | 3.56% | 7.36% | 1.97% | 4.29% | 1.16% | 3.24% | 8.26% | 5.29% | 2.08%
2 | O=C(Nc1n[nH]c2cc(-c3cc(F)ccc3F)ccc12)C1CC1 | 7.05% | 1.5% | 3.88% | 2.63% | 3.43% | 1.22% | 1.15% | 1.37% | 6.57% | 6.64% | 2.7% | 5.22% | 5.51% | 3.27% | 2.53% | 0.82% | 2.71% | 6.12% | 4.36% | 3.35%
3 | O=C(Nc1n[nH]c2nc(-c3ccc(O)cc3)c(Br)cc12)C1CC1 | 63.1% | 9.03% | 10.1% | 3.13% | 4.94% | 2.07% | 10.8% | 6.75% | 22.2% | 62.8% | 91.6% | 9.57% | 16.2% | 6.94% | 13% | 1.7% | 8.16% | 4.98% | 10.9% | 4.48%
4 | O=C1NC(=O)C(c2cccc(Cl)c2)=C1Nc1ccc(Cl)c(C(=O)O)c1 | 5.28% | 1.8% | 5.8% | 2.83% | 4.22% | 1% | 6.94% | 1.82% | 0.84% | 2.51% | 2.96% | 3.89% | 4.02% | 2.44% | 3.42% | 1.12% | -0.64% | 1.38% | 3.65% | 2.04%
5 | COc1ccc(C2=C(N3CCc4ccccc43)C(=O)NC2=O)cc1 | 15.1% | 3.56% | 3.25% | 6.38% | 5.55% | 3.19% | 4.55% | 4.42% | 4.16% | 5.23% | 5.38% | 6.92% | 6.95% | 5.2% | 5.98% | 1.96% | 1.78% | 6.5% | 7.87% | 2.97%
6 | CCc1ccc(Oc2nccc(-c3c(-c4ccc(F)cc4)ncn3C3CCNCC3)n2)cc1 | 3.31% | 4.91% | 1.86% | 2.54% | 2.33% | -1.42% | -1.63% | 3.37% | 6.55% | 2.71% | 2.68% | 5.24% | 6.76% | 1.59% | 3.26% | 2.01% | 3.05% | 5.76% | 3.25% | 3.3%
7 | COc1cc2ncn(-c3cc(OCc4cccs4)c(C(N)=O)s3)c2cc1OC | 11.7% | -0.06% | 3.94% | 1.45% | 7.04% | 1.25% | 4.05% | -0.61% | 13.8% | 1.76% | 7.14% | 4.29% | 22.6% | 2.41% | 19.3% | 3.4% | 10.7% | 8.19% | 13.4% | 4.86%

— ChEMBL document CHEMBL1961873, “Compounds: GSK PKIS; Assays: Nanosyn kinase panel” (2012)
